Screens: PubChem, several laboratories
Mcl1-Bid inh: Mcl-1/Bid binding inhibitors, primary screen, biochemical, TR-FRET, 1536-well. AID 1021, 2008. Induced myeloid leukemia cell differentiation protein Mcl-1 (Homo sapiens), Q07820. TR-FRET Mcl-1/Bid-Dy647 peptide binding. 220,000 compounds, 0.97% hits. inhibition, % at 21.7 µM;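 active = compounds that cut the binding signal by more than half at the single screening dose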;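 note: His-tagged Mcl-1 with europium anti-His antibody binding Bid BH3 peptide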
MCL1-BIM inh: inhibitors of MCL1 binding to BIM-BH3, primary screen, biochemical, fluorescence polarization | inhibition, % at 10.9 µM | Induced myeloid leukemia cell differentiation protein Mcl-1 (Homo sapiens), Q07820 | 320,000 compounds, 0.68% hits | GST-MCL1 / FITC-Bim-BH3 fluorescence polarization;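 active = inhibition above the mean inhibition of all tested compounds plus 3 SD, set per campaign, cut at about 40% in these data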;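 note: higher means more loss of mP so more displacement of Bim peptide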
Mcl1-Noxa inh: Mcl-1/Noxa binding inhibitors, primary screen, biochemical, TR-FRET, 1536-well | Induced myeloid leukemia cell differentiation protein Mcl-1 (Homo sapiens), Q07820 | TR-FRET Mcl-1/Noxa peptide binding, 2 h | inhibition, % at 21.7 µM | 220,000 compounds, 1.5% hits;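 active = compounds that cut the protein-peptide binding signal by more than 50% relative to plate controls in a single-dose test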;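 note: His-tagged Mcl-1 with rhodamine Noxa BH3 peptide and terbium anti-His antibody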
Bim-Mcl-1: inhibitors of Bim peptide binding to Mcl-1, primary screen, biochemical, bead-based flow cytometry, multiplex; Induced myeloid leukemia cell differentiation protein Mcl-1 (Homo sapiens), Q07820; Bim peptide-Mcl-1 binding; inhibition, % at 10 µM; 190,000 compounds, 0.1% hits; in the data active = inhibition above about 40%
Bcl-xL primary: inhibitors of human Bcl-xL, primary screen, biochemical, fluorescence polarization, HTS; GST-Bcl-xL / FITC-Bim BH3 peptide fluorescence polarization; inhibition, % at 10.9 µM; 320,000 compounds, 0.7% hits; AID 2129, 2009;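 active = inhibition above the mean of all tested compounds plus 3 SD, cutoff set per campaign, cut at about 30% in these data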;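 note: inhibitors lower millipolarization by displacing the labeled peptide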
Target sequence (Q07817 whole entry, looked up): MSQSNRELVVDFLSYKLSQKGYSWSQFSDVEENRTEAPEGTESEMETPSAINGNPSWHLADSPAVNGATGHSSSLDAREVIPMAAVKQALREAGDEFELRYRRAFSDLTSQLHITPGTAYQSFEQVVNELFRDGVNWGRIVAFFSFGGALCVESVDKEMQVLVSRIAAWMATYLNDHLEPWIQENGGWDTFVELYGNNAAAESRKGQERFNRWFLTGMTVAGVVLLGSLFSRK
GLD-1 RNA inh: GLD-1/TGE RNA complex disruptors, primary screen, biochemical, fluorescence polarization; Female germline-specific tumor suppressor gld-1 (Caenorhabditis elegans), Q17339; purified GLD-1 + fluorescein TGE RNA; inhibition, % at 5.96 µM; 320,000 compounds, 0.44% hits;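 active = percent inhibition above a per-plate cutoff, the plate mean of test compounds plus 3 SD, cut at about 30% in these data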
A number is an active result; i = inactive; nt = not tested or not shown. Shown are actives, neighbours in structure and some others; about 2.3% of the full set was active somewhere.

SMILES | Mcl1-Bid inh | MCL1-BIM inh | Mcl1-Noxa inh | Bim-Mcl-1 | Bcl-xL primary | GLD-1 RNA inh
Cc1ccc(S(=O)(=O)N(CC#N)CC#N)cc1 | i | i | i | i | i | i
CCOc1ccc(/C=C2/SC(=O)NC2=S)cc1 | i | 50 | i | i | 48 | 67
COc1cccc(NC(C)(C)c2nnnn2-c2c(C)cccc2C)c1 | 51.6 | i | i | nt | i | i
COC(=O)c1cccc(NC(=S)Nc2cccc(Cl)c2Cl)c1 | 98 | i | i | i | i | i
COc1ccc(/C=N/NC(=O)c2nc(-c3ccccc3)cc(-c3ccccc3)n2)cc1O | i | i | 68 | i | i | i
O=[N+]([O-])c1cc(NS(=O)(=O)c2ccc(Cl)nc2)ccc1Cl | nt | i | nt | nt | i | i
COc1ccc(OC)c(S(=O)(=O)NCCc2csc(-c3cccnc3)n2)c1 | i | i | i | nt | i | i
CCOC(=O)c1sc(NC(=O)c2ccncc2)c(C#N)c1C | i | i | 54 | i | i | i
COc1ccc(NC(=O)CSc2ncnc3c2sc2ccccc23)c(OC)c1 | i | i | 79 | i | i | i
N=C1/C(=C\c2ccc(-c3ccc(C(=O)O)cc3)o2)C(=O)N=C2SC=C(c3ccccc3)N12 | 95.8 | nt | 116.9 | nt | nt | nt
C=C(C)C(=O)Nc1cccc(C2=NOC3(C2)C[C@@H](C(N)=O)N(C(=O)c2ccc(OC)cc2)C3)c1 (stereo partly drawn) | i | i | 69 | nt | i | i
N#Cc1nc(COc2ccc(F)cc2)oc1N1CCN(Cc2ccccc2)CC1 | 77 | i | i | i | i | i
CC1(OC(=O)c2cccs2)C(=O)C=C2C=C(c3ccsc3)OC=C2C1=O (stereo not drawn) | nt | i | nt | nt | i | i
CC(C)N1CCNCC1 | i | i | i | i | i | i
O=C(O)COc1ccc(Br)cc1/C=C1/SC(=O)N(CC(=O)N2CCCC2)C1=O | i | i | i | i | i | i
COc1ccccc1N(C)S(=O)(=O)c1ccc(C(=O)OCC(=O)N(C(C)C)C(C)C)cc1 | i | i | i | i | i | i
CC1(OC(=O)c2cccs2)C(=O)C=C2C=C(C3CC3)OC=C2C1=O (stereo not drawn) | nt | i | nt | nt | i | 35.0
COc1ccc(NC(=O)C(=O)N2N=C3CCCCC3C2(O)C(F)(F)F)cc1 (stereo not drawn) | i | i | i | i | i | i
Cc1nc(SCCOc2ccccc2F)[nH]c(=O)c1Cc1ccccc1 | i | i | i | i | i | i
CCN1CCCc2cc(CN(CCN3CCOCC3)C(=S)Nc3ccc(C)cc3)ccc21 | i | i | 69 | i | i | i
CCOc1ccc(C2C(C#N)=C(N)Oc3cc(C)n(Cc4ccco4)c(=O)c32)cc1OC (stereo not drawn) | i | i | i | i | i | i
COc1ccc(C2=Nn3c(nnc3-c3ccccc3OC)SC2)cc1OC1CCOC1 (stereo not drawn) | nt | nt | nt | nt | nt | i
CN(C)CCn1c(N)nc2ccccc21 | i | i | i | nt | i | i
COCCCn1c(=N)c(C(N)=S)cc2c(=O)n3cccc(C)c3nc21 | nt | i | nt | nt | 34 | i
CC(C)CCn1c(=O)c2sccc2n2c(CCCC(=O)N3CCN(c4ccccn4)CC3)nnc12 | nt | i | nt | nt | 70.9 | i
SMILES | Mcl1-Bid inh | MCL1-BIM inh | Mcl1-Noxa inh | Bim-Mcl-1 | Bcl-xL primary | GLD-1 RNA inh
Cc1ccccc1-c1cc(C(=O)Nc2sc(C)c(C)c2C(N)=O)c2ccccc2n1 | i | i | i | i | i | i
CN(C)CCOc1ccc(C(C)(C)c2ccccc2)cc1 | 64.9 | i | i | i | i | i
CC(C)(C)NCC(O)COc1ccccc1C(C)(C)C (stereo not drawn) | i | i | 54 | i | i | i
CCN(CC)Cc1c(O)ccc2cc(-c3nc4ccccc4n3C)c(=O)oc12 | nt | i | nt | nt | 36 | i
CCCCNC(=O)CN1C(=O)c2cccc(N)c2C1=O | i | nt | i | i | nt | nt
O=[N+]([O-])c1cccc(/C=N/n2c(-c3cccnc3)n[nH]c2=S)c1 | i | i | i | i | i | i
